Compound activity from PubChem.
FMDV inh: blocks foot and mouth disease virus | 410,000 tested, 1.2% active | Potency, µM (series often up to 57.9 µM), for the others: at the highest dose activity change, negative = inhibition, most hits filed as inhibitors | AID 1159524 | FMDV antiviral cell-based qHTS; calls by dose curve; tested in HEK293T cells; also: read-out not given here; nearly all actives have a fitted effect of over 45% in size
AmpC no deterg: blocks E. coli AmpC beta-lactamase in detergent-free assay. P00811. AmpC nitrocefin hydrolysis, absorbance 480 nm, 0.0001% Triton. Potency, µM (titrated, usually from 57.1 µM), for the others: at the highest dose activity change, negative = inhibition, hits mostly inhibitors. 330,000 tested, 0.52% active;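 also: plate controls were no compound for no effect and no enzyme for full effect; nearly all actives have a fitted effect of over 20% in size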
Target sequence (P00811 whole entry, looked up): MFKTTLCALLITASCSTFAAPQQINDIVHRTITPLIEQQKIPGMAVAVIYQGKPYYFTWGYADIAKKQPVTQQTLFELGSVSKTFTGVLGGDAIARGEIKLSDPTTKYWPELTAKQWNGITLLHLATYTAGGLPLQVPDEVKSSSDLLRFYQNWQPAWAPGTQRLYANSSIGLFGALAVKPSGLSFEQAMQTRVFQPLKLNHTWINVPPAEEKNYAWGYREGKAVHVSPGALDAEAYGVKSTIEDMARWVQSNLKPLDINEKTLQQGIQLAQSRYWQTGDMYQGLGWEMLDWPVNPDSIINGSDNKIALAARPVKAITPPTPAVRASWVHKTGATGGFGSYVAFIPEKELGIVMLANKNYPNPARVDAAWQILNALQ
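AmpC (5.3 nM in the dispensed reagent) in 20 mM phosphate pH 7.0 with 0.01% (detergent screen) or 0.0001% Triton X-100 was preincubated with compounds for 15 min at room temperature. Nitrocefin was then added from an 800 uM solution, and hydrolysis was followed at 480 nm.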
Sm TGR block: inhibitors of Schistosoma mansoni thioredoxin glutathione reductase | Q962Y6 | purified TGR, DTNB reduction, TNB absorbance 405 nm | Potency, µM (titrated, usually from 114 µM), without a hit: top-dose activity change, negative = inhibition, usual class: inhibitors | 360,000 tested, 3% active; also: nearly all actives have a fitted effect of over 60% in size
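TGR 20 nM + NADPH 100 uM (dispensed conc.), cpd preinc 15 min RT; start with NADPH (500 uM addition) then DTNB (15 mM addition). Kinetic TNB absorbance, 405 nm filter. Four-parameter Hill fit across titration.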
AMA1-RON2 inh: disrupts binding of P. falciparum AMA1 to RON2. AlphaScreen AMA1-biotinylated RON2 peptide binding. Potency, µM (series often up to 58.2 µM), for inactives: at the top dose activity change, negative = inhibition, actives largely listed as inhibitors. 360,000 tested, 0.2% active. AID 720542;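 also: 0% = vehicle wells and -100% = peptide control; nearly all actives have a fitted effect of over 45% in size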
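AMA1 (3D7) with his tag at 25 nM final met compounds first, then biotinylated RON2 peptide at 25 nM; detection used donor plus acceptor beads, 10 µg/mL apiece, read by AlphaScreen after 30 min at room temperature.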
AmpC detergent: AmpC beta-lactamase inhibition with detergent present. 370,000 tested, 0.041% active. Potency, µM (doses to about 114 µM), inactives show top-dose activity change, negative = inhibition, most hits filed as inhibitors. P00811. AID 485294. AmpC hydrolysis of nitrocefin, absorbance 480 nm, 0.01% Triton;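 also: 0% = no-compound wells and -100% = no-enzyme wells; nearly all actives have a fitted effect of over 25% in size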
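AmpC (5.3 nM in the dispensed reagent) in 20 mM phosphate pH 7.0 with 0.01% (detergent screen) or 0.0001% Triton X-100 was preincubated with compounds for 15 min at room temperature. Nitrocefin was then added from an 800 uM solution, and hydrolysis was followed at 480 nm.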
Active calls of the source: *; ? = inconclusive; nt = not tested or not shown; [ ] = remark or other dose. An excerpt weighted towards active compounds, which were near 4.1% of everything screened. Unless noted, calls follow the shape of the dose curve; as a rule, active = well fitted curve in the direction sought with a large enough effect; inconclusive = small, poorly fitted or top-dose-only effect, or another doubt; inactive = no such curve, though single readings can be large; an effect the other way counts as inactive or inconclusive. Unless noted, % is scaled to controls: 0 for no effect and ±100 for the full control effect; potency is read from the fitted curve at half-maximal effect.

SMILES	FMDV inh	AmpC no deterg	Sm TGR block	AMA1-RON2 inh	AmpC detergent
Cc1cc(C)cc(Nc2cc(C(=O)NCc3ccccc3)c3ccccc3n2)c1	12%	nt	35µM*	nt	8%
CCNC(=S)N/N=C/c1sccc1C	nt	-30%	-31%	nt	-11%
S=c1[nH]nc(-c2cc(-c3ccco3)[nH]n2)n1-c1cccc2ccccc12	-18%	18µM*	11µM*	-6%	-13%
Cc1cc(SCC(=O)c2ccc(O)c(O)c2)nc2ccccc12	-19%	?	2.8µM*	-2%	-1%
O=C(CSc1ncc2c(n1)-c1cc(Cl)ccc1N(Cc1ccccc1)S2(=O)=O)NCCc1ccccc1	-26%	nt	-5%	nt	12%
Cn1cc(C(=O)CCl)c2ccccc21	22µM*	-11%	3.5µM*	17%	-1%
COc1ccc2cc(Br)ccc2c1CC(=O)N(C)C	-12%	13%	nt	-3%	-3%
CCOC(=O)C1=C(C)n2c(s/c(=C3\C(=O)Nc4ccccc43)c2=O)=NC1c1ccc(OC)cc1 (centres undefined)	?	-24%	25µM*	5%[2.32 µM]	-7%
COc1ccc(-c2ncnc(C(F)(F)F)c2-c2csc(C)n2)c(O)c1	-23%	0%	-5%	-2%	-2%
CCOC(=O)N1CCN(C(=O)COc2cccc3c2CCN(CC)C3=O)CC1	-13%	-1%	-16%	13%	0%
CCOC(=O)[C@]12CCC=C1N(Cc1cccc3ccccc13)C(=O)[C@H](CC(=O)NCc1ccc(OC)c(OC)c1)C2	35µM*	nt	nt	-13%	nt
CC1(C)CC(=O)C(C(C2=C(O)CC(C)(C)CC2=O)c2ccco2)C(=O)C1 (centres undefined)	?	-44%	?	1%	-12%
COc1cc(C(O)C(=O)O)ccc1O (centres undefined)	-20%	-17%	10µM*	-7%	?
CCC1CCCCN1S(=O)(=O)c1ccc(NC(=O)c2nc(S(C)(=O)=O)ncc2Cl)cc1 (centres undefined)	32µM*	-5%	2µM*	-8%	?
Oc1c(CN2CCOCC2)cc(COCc2ccccc2)c2cccnc12	-6%	31%	45µM*	?	-6%
CCn1c(SCC(=O)NCc2ccco2)nnc1C1CCCC1	-15%	-5%	40µM*	7%	6%
CCCc1[nH]nc2c1C(c1ccc(OCCN3CCOCC3)c(OC)c1)C(C#N)=C(N)O2 (centres undefined)	-29%	42%	0%	3%	-16%
CN(C)CCCn1c(=O)n(Cc2ccco2)c(=O)c2c3c(sc21)CCCCC3	-23%	136%	35µM*	-25%	4%
Cc1ccc(S(=O)(=O)n2cnc3cc([N+](=O)[O-])ccc32)cc1C	-12%	-6%	1%	1%	-1%
Nc1cc(-c2ccncc2)c[nH]c1=O	0%	-16%	40µM*	8%	?
CCSc1ncc(Cl)c(C(=O)N(Cc2ccc(C(C)(C)C)cc2)C2CCS(=O)(=O)C2)n1 (centres undefined)	-15%	nt	-3%	nt	-5%
CC1(C)c2ccccc2N2CCC(=O)NC21/C=C/c1ccco1 (centres undefined)	-25%	19%	25µM*	-11%	-15%
O=C(Nc1cccc(F)c1)c1oc2ccccc2c1NC(=O)C12CC3CC(CC(C3)C1)C2	4%	nt	-5%	nt	-7%
COc1cccc(CN2CCCN(S(=O)(=O)c3ccc(Br)cc3)CC2)c1	-12%	3%	40µM*	0%	-7%
COCCCNC(=O)C[C@H]1C[C@H](C(=O)N2CCCCC2)[C@@]2(CCc3ccccc3)c3[nH]c4ccc(Cl)cc4c3CCN2C1=O	40µM*	-1%	nt	-7%	nt
SMILES	FMDV inh	AmpC no deterg	Sm TGR block	AMA1-RON2 inh	AmpC detergent
CC1=C(C)C(=O)C(CCCCC#CCCCC#CCO)=C(C)C1=O	22µM*	23%	8.9µM*	-28%	-11%
C=Cc1ccc(N=Cc2c(O)ccc3ccccc23)cc1	-3%	-28%	63µM*	4%	-3%
O=C(/C=C/c1cccnc1)/C=C/c1cccnc1	11µM*	-12%	3.2µM*	-2%	-9%
C1=C(c2ccccc2)CCN(c2ncnc3nc[nH]c23)C1	-10%	?	50µM*	37%	?
CC(NS(=O)(=O)c1ccc(Br)cc1)C(c1cccs1)N1CCN(C)CC1 (centres undefined)	0%	45µM*	-4%	-16%	?
CCOC(=O)c1ccccc1NC(=O)Cn1c(=O)n(CCC(=O)NCc2ccccc2OC)c(=O)c2ccccc21	-28%	nt	-7%	nt	21%
COc1ccc(Nc2nc(N3CCCCC3)c3ccccc3n2)cc1	25µM*	-23%	4%	-40%	3%
Cc1ccc(CN2CCN(Cc3ccncc3)CC2CCO)o1 (centres undefined)	-20%	-16%	20µM*	4%	2%
S=C(NCc1ccco1)Nc1cc(-c2ccccc2)[nH]n1	-3%	16µM*	16µM*	22%	-2%
Cc1cnc(-n2ncc(C(=O)NCC(C)(C)N3CCOCC3)c2C)nc1-c1cccs1	-2%	nt	nt	nt	nt
Nc1ccc(Sc2ccc([N+](=O)[O-])cc2)cc1	-7%	-24%	5%	-14%	5%
Cc1cccc(CNC(=O)c2cnn(-c3ncc4c(n3)-c3ccccc3CC4)c2C2CC2)n1	4%	nt	nt	nt	nt
Cc1sc2ncnc(N3CCN(S(=O)(=O)c4ccccc4)CC3)c2c1C	20µM*	-6%	0%	-15%	3%
CC1C2(C)OCC(C#N)(C(=N)O2)C1(C#N)C#N (centres undefined)	nt	-16%	13µM*	nt	8%
C#CCNC(=O)C1=C[C@H](C2CCCCC2)[C@@H](CCCO)[C@H](OCC)O1	-14%	79%	18µM*	0%	2%
CCC(C)n1c(=N)c(C(=O)NCc2ccco2)cc2c(=O)n3cc(C)ccc3nc21 (centres undefined)	-18%	nt	1%	nt	14%
CCC1CCc2nc3sc(C(=O)Nc4cccc(F)c4)c(N)c3cc2C1 (centres undefined)	-12%	nt	-2%	nt	11%
COc1ccc(C(C)=O)cc1COC(=O)CNC(=O)c1cc(C)cc(C)c1	-7%	-3%	32µM*	-26%	-10%
Cc1cc(NC(=O)CSc2nc(CC(C)(C)C)nc3c2c(=O)n(C)c(=O)n3C)no1	-25%	40µM*	12%	3%	-13%
COc1cc(/C=C2/SC(=Nc3ccc(O)cc3)NC2=O)cc(OC)c1O	-10%	-34%	7%	-7%	-2%
CCC(=O)C1=C(c2ccc(Cl)cc2)N(C(=O)CC)n2c(C)nnc2S1	0%	nt	-10%	nt	-2%
Cc1ccc(CNC(=O)Cn2c(=O)n(-c3ccc(C)cc3)c(=O)c3c2c2cc(C)ccc2n3C)cc1	-5%	nt	-9%	nt	-2%
Cc1ccc(-n2nc3ccc(NC(=O)c4ccco4)cc3n2)cc1	43%	-5%	-5%	-2%	?
CCS(=O)(=O)c1nc(S(=O)(=O)c2ccc(C)cc2)c(N2CC(C)OC(C)C2)s1 (centres undefined)	-10%	75%	-20%	5%	-4%
CN1CCN(Cc2c(O)ccc3c(-c4ccccc4)cc(=O)oc23)CC1	11%	13%	32µM*	-1%	-11%
